Measured values taken from PubChem BioAssay (Tox21).
Results filed as inconclusive are left out. Calls of active or inactive are those of the source. Calls come from the whole dose curve.

Experiment: qHTS assay for small molecule agonists of the p53 signaling pathway (AID 651631); note: nearly all actives have a fitted effect of over 15% in size
Conditions: HCT-116 p53RE-bla reporter, beta-lactamase FRET ratio, 16 h; series mostly up to 73.3 µM; activation: at the top concentration
Procedure, shortened: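 Readout was fluorescence from the LiveBLAzer FRET substrate, applied for 2 h at room temperature after 16 h compound exposure at 37 °C. Cells were the p53RE-bla HCT-116 line, with beta-lactamase driven by p53 response elements.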
% is set by controls: 0 for no effect and ±100 for the full control effect.

Row | Structure (SMILES) | activation | outcome
1 | CC1CCc2c(N3CCC(O)CC3)c(F)cc3c(=O)c(C(=O)O)cn1c23 (stereo unspecified) | -4.11% (inactive) | –
2 | Cc1ccc(C(C)NC(=O)[C@@H](NC(=O)OC(C)C)C(C)C)cc1 (stereo partly specified) | -2.69% (inactive) | –
3 | CN(C)CC/C=C1/c2ccccc2COc2ccc(CC(=O)O)cc21 | 1.96% (inactive) | –
4 | Cc1cc(C)c(C(=O)O)c(C)c1 | 1.18% (inactive) | –
5 | CC1(C)[C@H]2CC[C@](C)(C2)[C@H]1O | 1.93% [at 95.1 µM] (inactive) | –
6 | COS(=O)(=O)O | -1.88% (inactive) | –
7 | CC1c2ccccc2CN1NC(=O)c1ccc(Cl)c(S(N)(=O)=O)c1 (stereo unspecified) | 2.46% (inactive) | –
8 | C=C(C)c1cccc(C(C)(C)N=C=O)c1 | 5.03% (inactive) | –
9 | C=CCCCCCCCC | 0.766% [at 95.1 µM] (inactive) | –
10 | O=S(=O)(O)c1ccc2c(N=Nc3ccc(S(=O)(=O)O)c4ccccc34)c(O)c(S(=O)(=O)O)cc2c1 | – | inactive
11 | CC(C)=CCC[C@@](C)(O)[C@H]1CC=C(C)CC1 | 3.31% (inactive) | –
12 | CN(C)CCCCl | -0.746% [at 95.1 µM] (inactive) | –
13 | CCC(=O)c1c(O)cc(O)cc1O | -2.68% (inactive) | –
14 | Nc1nc(-c2ccccc2)c(Br)c(=O)[nH]1 | 1.9% (inactive) | –
15 | CSc1cnccn1 | -3.15% (inactive) | –
16 | O=C1c2ccccc2C(=O)c2cc(Cl)ccc21 | -4.52% [at 8.3 µM] (inactive) | –
17 | CC(C)Nc1ccccc1 | 3.23% (inactive) | –
18 | C[C@@H](O)C(=O)O | 3.37% [at 95.1 µM] (inactive) | –
19 | OC[C@@H](O)C(O)[C@@H](O)CO (stereo partly specified) | -0.737% [at 95.1 µM] (inactive) | –
20 | O=C1CCCCO1 | 6.4% (inactive) | –
21 | CCCCOC(=O)[C@H](C)O | -0.527% (inactive) | –
22 | Cn1c(=O)c2[nH]c(Br)nc2n(C)c1=O | -5.4% (inactive) | –
23 | Cc1ccnc(N)c1 | -2.26% (inactive) | –
24 | Cc1cccc(Cl)c1 | -1.36% (inactive) | –
25 | [O]=[Mo](=[O])=[O] | -2.72% [at 34.7 µM] (inactive) | –
26 | CC1=NN(c2ccc(S(=O)(=O)O)cc2)C(=O)C1 | -1.1% (inactive) | –
